In ChEMBL document CHEMBL3988442, “University of Dundee, Small-Polar-MMV Screening Library” (2021) one finds Percent Effect data, which are given here for 9 compounds.

The structures appear in SMILES notation. For part of these data: Measured potencies and affinities stand elsewhere.

Holding throughout (parameters): scale not given: direction of the effect not stated beside the values
The target of assay [1] is Protein translocase subunit SecA (Escherichia coli (strain K12)) (UniProt P10408). In words: Assay to Identify E. coli SecA ATPase Inhibitors. The format is functional. The conditions noted are these: 30 µM.
Sequence of Protein translocase subunit SecA (Escherichia coli (strain K12)) (P10408 whole entry): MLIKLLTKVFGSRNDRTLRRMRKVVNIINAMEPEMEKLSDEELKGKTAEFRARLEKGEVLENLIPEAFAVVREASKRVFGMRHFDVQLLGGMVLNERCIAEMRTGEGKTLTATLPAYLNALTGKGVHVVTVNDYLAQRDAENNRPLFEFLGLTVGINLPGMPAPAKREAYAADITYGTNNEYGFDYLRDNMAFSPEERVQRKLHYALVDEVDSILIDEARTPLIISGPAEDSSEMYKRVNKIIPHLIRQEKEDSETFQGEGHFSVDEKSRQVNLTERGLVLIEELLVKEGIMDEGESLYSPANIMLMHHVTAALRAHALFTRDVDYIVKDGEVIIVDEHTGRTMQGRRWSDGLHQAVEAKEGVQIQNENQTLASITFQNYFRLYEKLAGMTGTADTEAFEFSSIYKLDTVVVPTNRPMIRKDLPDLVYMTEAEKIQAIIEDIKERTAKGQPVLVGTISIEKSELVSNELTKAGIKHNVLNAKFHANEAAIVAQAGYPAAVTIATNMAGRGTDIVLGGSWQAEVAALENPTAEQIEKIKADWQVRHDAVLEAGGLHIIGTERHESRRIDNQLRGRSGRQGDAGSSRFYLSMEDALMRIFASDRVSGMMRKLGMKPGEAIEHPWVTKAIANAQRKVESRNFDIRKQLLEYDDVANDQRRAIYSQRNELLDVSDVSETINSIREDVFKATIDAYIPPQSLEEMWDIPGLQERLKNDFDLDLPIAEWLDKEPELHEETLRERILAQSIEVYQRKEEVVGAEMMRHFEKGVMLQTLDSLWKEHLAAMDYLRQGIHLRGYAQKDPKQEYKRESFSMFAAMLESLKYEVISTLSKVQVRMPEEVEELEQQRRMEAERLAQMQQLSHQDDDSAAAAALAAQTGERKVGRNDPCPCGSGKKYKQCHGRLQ
In assay [2] the target is T1, Ubiquitin-activating enzyme e1, putative (Leishmania donovani (strain BPK282A1)) (UniProt E9BSI1).
T1 sequence (whole entry): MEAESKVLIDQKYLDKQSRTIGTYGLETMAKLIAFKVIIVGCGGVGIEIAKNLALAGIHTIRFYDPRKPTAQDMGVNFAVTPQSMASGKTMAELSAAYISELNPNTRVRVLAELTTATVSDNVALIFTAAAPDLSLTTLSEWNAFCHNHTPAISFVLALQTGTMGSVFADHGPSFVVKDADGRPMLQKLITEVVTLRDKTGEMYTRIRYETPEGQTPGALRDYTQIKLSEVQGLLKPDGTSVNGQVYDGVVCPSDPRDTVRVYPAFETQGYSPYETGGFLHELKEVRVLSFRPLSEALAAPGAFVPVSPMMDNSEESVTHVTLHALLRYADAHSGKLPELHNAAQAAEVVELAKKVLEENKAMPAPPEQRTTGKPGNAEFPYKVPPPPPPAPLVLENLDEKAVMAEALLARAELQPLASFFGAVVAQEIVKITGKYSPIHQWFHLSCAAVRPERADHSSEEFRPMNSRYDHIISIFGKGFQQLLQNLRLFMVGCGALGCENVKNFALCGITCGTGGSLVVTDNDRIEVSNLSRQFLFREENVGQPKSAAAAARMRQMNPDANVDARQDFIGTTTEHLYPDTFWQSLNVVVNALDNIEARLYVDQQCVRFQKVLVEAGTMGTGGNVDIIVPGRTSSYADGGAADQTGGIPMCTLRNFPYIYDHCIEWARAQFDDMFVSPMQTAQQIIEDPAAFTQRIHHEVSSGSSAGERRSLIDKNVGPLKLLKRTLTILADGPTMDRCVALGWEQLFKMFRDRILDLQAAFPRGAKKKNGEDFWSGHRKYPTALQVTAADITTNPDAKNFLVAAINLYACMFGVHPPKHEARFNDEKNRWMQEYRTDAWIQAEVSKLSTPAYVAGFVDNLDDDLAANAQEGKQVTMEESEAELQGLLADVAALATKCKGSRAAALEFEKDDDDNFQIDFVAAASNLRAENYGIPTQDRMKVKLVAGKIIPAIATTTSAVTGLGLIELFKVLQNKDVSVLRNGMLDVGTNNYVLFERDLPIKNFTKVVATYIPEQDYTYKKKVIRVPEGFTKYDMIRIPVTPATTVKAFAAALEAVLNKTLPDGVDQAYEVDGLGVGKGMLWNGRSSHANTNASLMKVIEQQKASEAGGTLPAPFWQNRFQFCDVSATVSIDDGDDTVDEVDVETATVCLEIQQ
As to the kind of experiment: Leishmania donovani Ubiquitin Activating Enzyme (LdE1). The format is functional. The conditions noted are these: 30 µM.

For assay [3], the target named is Sialic acid-binding Ig-like lectin 9 (Homo sapiens) (UniProt Q9Y336). In words: Hs-Siglec9 ALPHAscreen SOP 20170721. To be noted: 10 µM. For orientation: Bead proximity is the source of the signal in Alpha formats.
Sequence of Sialic acid-binding Ig-like lectin 9 (Homo sapiens) (Q9Y336 whole entry): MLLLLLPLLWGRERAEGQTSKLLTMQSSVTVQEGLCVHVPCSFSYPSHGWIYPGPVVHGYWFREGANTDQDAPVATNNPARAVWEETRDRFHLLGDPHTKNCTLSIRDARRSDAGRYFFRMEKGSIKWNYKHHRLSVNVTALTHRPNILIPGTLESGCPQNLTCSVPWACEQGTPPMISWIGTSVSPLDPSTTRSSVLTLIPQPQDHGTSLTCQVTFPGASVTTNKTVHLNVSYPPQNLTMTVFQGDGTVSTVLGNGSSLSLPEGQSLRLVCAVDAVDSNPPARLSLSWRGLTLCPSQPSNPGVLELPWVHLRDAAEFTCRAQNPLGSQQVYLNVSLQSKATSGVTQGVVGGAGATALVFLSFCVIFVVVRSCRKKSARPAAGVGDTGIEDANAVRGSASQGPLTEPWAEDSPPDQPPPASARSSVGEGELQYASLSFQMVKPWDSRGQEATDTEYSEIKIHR
The test system of another assay is Trypanosoma cruzi. As to the kind of experiment: Trypanosoma cruzi phosphomannomutase and mannose-1-phosphate guanylyltransferase assay. The format is functional. To be noted: 10 µM.
Assay [4] concerns the target T2, Arginase-2, mitochondrial (Homo sapiens) (UniProt P78540).
T2 sequence (whole entry): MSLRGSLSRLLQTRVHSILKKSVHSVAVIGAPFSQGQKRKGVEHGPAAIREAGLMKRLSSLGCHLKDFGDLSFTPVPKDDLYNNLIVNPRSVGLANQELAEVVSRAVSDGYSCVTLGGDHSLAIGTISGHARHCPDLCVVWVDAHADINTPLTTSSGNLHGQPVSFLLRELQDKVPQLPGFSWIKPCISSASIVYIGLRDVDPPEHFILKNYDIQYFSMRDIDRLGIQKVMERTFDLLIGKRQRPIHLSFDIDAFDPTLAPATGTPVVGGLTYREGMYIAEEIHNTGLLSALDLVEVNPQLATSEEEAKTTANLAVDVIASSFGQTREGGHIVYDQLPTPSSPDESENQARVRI
In words: in vitro enzyme assay to detect the production of urea directly proportional to the activity of Arginase II. Also: in the data most compounds retested in dose-response had high values. The format is functional. To be noted: 33.3 µM.

The target in assay [5] is T3, Proteasome subunit beta (Trypanosoma cruzi) (UniProt O96673).
T3 sequence (whole entry): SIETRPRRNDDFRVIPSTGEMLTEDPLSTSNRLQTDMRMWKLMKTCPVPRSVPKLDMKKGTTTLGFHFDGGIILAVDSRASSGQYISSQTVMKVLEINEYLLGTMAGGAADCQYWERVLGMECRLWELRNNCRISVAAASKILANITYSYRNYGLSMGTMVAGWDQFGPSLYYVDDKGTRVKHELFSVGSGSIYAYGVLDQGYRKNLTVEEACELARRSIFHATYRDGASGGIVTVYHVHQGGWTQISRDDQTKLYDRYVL
As to the kind of experiment: Trypanosoma cruzi proteasome chymotrypsin-like activity (TcProtChymo) assay. Also: in the data most compounds retested in dose-response had high values. The conditions noted are these: 9.37 µM. The format is functional.

The species named for another assay is Homo sapiens. In words: To identify inhibition of the IFN signalling (Jak-Stat) pathway via expression of an eGFP reporter gene under the control of an IFN-stimulated response element (ISRE) containing MxA promoter. The format is functional. To be noted: 30 µM.
Assay [6] concerns the target T4, Tyrosyl-tRNA synthetase, putative (Trypanosoma cruzi (strain CL Brener)) (UniProt Q4DSP6).
T4 sequence (whole entry): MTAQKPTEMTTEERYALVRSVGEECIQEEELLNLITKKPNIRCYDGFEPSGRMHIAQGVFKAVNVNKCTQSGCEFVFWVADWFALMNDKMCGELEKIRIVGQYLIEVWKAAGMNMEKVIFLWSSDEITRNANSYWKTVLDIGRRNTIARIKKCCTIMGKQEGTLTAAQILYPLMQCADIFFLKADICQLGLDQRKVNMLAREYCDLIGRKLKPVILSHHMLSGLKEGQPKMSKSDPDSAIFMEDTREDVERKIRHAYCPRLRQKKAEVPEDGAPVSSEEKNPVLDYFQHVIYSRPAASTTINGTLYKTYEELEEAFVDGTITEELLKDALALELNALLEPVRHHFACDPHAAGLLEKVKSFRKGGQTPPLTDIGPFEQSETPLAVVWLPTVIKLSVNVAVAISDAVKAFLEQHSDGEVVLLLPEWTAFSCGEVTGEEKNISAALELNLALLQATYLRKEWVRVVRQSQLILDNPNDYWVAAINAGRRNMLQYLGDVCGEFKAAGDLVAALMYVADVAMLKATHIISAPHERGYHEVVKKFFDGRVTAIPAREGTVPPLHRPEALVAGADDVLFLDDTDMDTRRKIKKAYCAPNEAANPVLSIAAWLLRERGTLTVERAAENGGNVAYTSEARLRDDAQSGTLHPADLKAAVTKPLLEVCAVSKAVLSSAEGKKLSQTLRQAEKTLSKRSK
As to the kind of experiment: Trypanosoma cruzi tyrosyl tRNA synthetase (TcYRS) _High Tyrosine SOP. Also: in the data most compounds retested in dose-response had high values. The format is functional. The conditions noted are these: 30 µM.

For assay [7], the target named is T4, Tyrosyl-tRNA synthetase, putative (Trypanosoma cruzi (strain CL Brener)). As to the kind of experiment: Trypanosoma cruzi tyrosyl tRNA synthetase (TcYRS) SOP. The format is functional. To be noted: 30 µM.
In assay [8] the target is Chromo domain-containing protein 1 (Saccharomyces cerevisiae (strain ATCC 204508 / S288c) (Baker's yeast)) (UniProt P32657). In words: ScCHD-1 Enzyme Inhibition Assay. Also: in the data most compounds retested in dose-response had high values. The format is functional. The conditions noted are these: 30 µM.
Sequence of Chromo domain-containing protein 1 (Saccharomyces cerevisiae (strain ATCC 204508 / S288c) (Baker's yeast)) (P32657 whole entry, the tested form may be a part): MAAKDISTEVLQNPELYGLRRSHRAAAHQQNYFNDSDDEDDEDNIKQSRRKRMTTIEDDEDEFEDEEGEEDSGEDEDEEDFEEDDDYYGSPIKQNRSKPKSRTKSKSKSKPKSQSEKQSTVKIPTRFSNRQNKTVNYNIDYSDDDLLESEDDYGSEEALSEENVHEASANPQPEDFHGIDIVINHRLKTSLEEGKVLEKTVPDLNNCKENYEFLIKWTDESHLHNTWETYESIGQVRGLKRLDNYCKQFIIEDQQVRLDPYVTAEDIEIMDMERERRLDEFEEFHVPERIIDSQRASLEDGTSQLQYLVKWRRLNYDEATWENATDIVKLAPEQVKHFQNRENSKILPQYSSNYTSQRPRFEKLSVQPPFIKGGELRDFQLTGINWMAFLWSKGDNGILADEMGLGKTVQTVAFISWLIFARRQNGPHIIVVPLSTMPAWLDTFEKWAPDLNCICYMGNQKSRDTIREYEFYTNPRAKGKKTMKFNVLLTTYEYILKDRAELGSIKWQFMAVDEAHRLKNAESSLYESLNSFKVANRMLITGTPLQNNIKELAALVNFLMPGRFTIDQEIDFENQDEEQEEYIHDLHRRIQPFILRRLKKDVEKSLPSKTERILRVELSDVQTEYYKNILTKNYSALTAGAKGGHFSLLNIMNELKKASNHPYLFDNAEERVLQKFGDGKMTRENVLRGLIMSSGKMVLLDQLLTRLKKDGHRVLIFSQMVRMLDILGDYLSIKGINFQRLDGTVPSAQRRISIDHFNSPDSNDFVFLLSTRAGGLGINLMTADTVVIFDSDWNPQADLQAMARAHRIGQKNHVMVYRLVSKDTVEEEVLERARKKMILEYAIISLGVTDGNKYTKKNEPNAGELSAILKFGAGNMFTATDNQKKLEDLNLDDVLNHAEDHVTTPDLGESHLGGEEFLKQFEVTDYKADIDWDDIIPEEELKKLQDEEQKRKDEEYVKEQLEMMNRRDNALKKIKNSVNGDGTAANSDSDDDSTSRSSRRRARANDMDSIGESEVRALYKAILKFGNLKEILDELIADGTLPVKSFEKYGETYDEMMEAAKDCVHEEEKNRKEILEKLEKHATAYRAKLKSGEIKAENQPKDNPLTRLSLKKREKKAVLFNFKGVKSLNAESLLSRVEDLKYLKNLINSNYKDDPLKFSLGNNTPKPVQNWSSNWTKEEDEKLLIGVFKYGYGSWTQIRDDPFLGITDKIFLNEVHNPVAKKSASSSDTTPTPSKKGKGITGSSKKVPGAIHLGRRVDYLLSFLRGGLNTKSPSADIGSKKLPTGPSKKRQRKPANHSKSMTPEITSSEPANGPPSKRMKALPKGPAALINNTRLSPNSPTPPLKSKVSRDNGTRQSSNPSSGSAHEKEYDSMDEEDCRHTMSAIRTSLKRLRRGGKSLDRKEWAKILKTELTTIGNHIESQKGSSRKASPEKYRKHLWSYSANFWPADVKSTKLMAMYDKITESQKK

Regarding `CCN1CCN(C(=O)NCCOc2ccc3c(c2)OCO3)CC1`, the Percent Effect in [1] was -3.49%; in assay [2] it was 20.8%; in assay [3], 7.69%; in the assay on Trypanosoma cruzi, -3.92%; in assay [4] it was 1.84%; in [5], 12.6%. Moreover, the Percent Effect in the assay listed under Homo sapiens was -5.27%; in assay [6], 2.94%; in assay [7], 16.5%; in assay [8], -6.7%.
Regarding `Cc1cccc(CN2CCc3nnc(CO)n3CC2)n1`, the Percent Effect in assay [1] was -0.433%; in assay [2] it was 19.5%; in assay [3], -0.362%; with Trypanosoma cruzi it was 0%; in assay [4] it was 1.37%; in assay [5], 13%. Also, the Percent Effect in the assay filed under Homo sapiens is 16.8%; in [6], 9.66%; in [7], 15%; in assay [8] it was -7.15%.
On to `CCS(=O)(=O)N(C)CC(=O)Nc1ccc(Br)cn1`, for which the Percent Effect in assay [1] was -6.17%; in assay [2], 26.7%; in [3] it was 0.132%; with Trypanosoma cruzi it was -0.402%; in assay [4] it was -0.444%; in assay [5], 18.2%. In addition, the Percent Effect in the assay filed under Homo sapiens is 13.7%; in assay [6], 1.58%; in assay [7], 12.8%; in assay [8] it was -8.92%.
As for `CCS(=O)(=O)CCN1CCC(N(C)Cc2noc(C(C)C)n2)C1` (stereo not given), the Percent Effect is -8.69% in [1]; 13% in assay [2]; 9.47% in assay [3]; -1.87% in the assay with Trypanosoma cruzi; -0.205% in assay [4]; 10.3% in assay [5]. Further, the Percent Effect was 10.2% in the assay filed under Homo sapiens, 4.9% in [6], 11.8% in assay [7] and -6.07% in [8].
Consider `CCS(=O)(=O)c1ncc(CN(C)Cc2ccccn2)n1CCOC`, for which the Percent Effect in assay [1] was -6.13%; in assay [2], 5.41%; in assay [3], 13.7%; in the assay on Trypanosoma cruzi, 5.33%; in assay [4] it was 2.45%; in assay [5] it was 5.65%. For the same compound, the Percent Effect is 3.71% in the assay filed under Homo sapiens, 4.79% in [6], 14.6% in [7] and -2.76% in assay [8].
Consider `O=C1NCCN(CC2CC2)C12CCN(Cc1ccco1)CC2`, for which the Percent Effect in [1] is -2.83%; in [2], 9.09%; in [3], -15.9%; with Trypanosoma cruzi, -9.45%; in assay [4] it was 2.83%; in assay [5], 18.8%. The Percent Effect in the assay filed under Homo sapiens is 10.4%; in assay [6], 2.63%; in assay [7], -2.56%; in [8] it was -3.23%.
For the compound `Cc1nn(C)c(N(C)C)c1CNC(C)COc1cccc(F)c1` (stereo not given), the Percent Effect in assay [1] is -4.28%; in assay [2] it was -5.2%; in assay [3], -1.85%; in the assay on Trypanosoma cruzi, -6.16%; in [4], -2.66%; in [5], 5.26%. For the same compound, the Percent Effect was 9.12% in the assay listed under Homo sapiens, -3.92% in [6], -4.71% in assay [7] and -2.29% in assay [8].
As to `Cc1nc(CN2CCO[C@@H]3CN(C(=O)NC(C)C)CC[C@@H]3C2)cs1`, the Percent Effect in assay [1] is -3.94%; in assay [2], 1.3%; in assay [3], 0.95%; with Trypanosoma cruzi, -3.8%; in [4] it was -0.405%; in [5] it was 1.85%. In addition, the Percent Effect in the assay filed under Homo sapiens was -21.3%; in assay [6] it was 3.68%; in assay [7] it was 7.69%; in [8], -1.55%.
With `Cc1ncc(-c2ccnc(N3CCCCC3)n2)c(=O)[nH]1`, the Percent Effect was -0.483% in assay [1]; 8% in assay [2]; 1.07% in [3]; -8.84% in the assay with Trypanosoma cruzi; -0.887% in assay [4]; 9.07% in assay [5]. In addition, the Percent Effect was 21.2% in the assay filed under Homo sapiens, 0.526% in assay [6], 5.13% in assay [7] and -11.6% in assay [8].
